Results reported in ChEMBL document CHEMBL1961873, “Compounds: GSK PKIS; Assays: Nanosyn kinase panel” (2012).

These compounds were tested against T1, Serine/threonine-protein kinase Chk1 (Homo sapiens) (UniProt O14757). Settings: at 0.1 µM.
T1 sequence (whole entry): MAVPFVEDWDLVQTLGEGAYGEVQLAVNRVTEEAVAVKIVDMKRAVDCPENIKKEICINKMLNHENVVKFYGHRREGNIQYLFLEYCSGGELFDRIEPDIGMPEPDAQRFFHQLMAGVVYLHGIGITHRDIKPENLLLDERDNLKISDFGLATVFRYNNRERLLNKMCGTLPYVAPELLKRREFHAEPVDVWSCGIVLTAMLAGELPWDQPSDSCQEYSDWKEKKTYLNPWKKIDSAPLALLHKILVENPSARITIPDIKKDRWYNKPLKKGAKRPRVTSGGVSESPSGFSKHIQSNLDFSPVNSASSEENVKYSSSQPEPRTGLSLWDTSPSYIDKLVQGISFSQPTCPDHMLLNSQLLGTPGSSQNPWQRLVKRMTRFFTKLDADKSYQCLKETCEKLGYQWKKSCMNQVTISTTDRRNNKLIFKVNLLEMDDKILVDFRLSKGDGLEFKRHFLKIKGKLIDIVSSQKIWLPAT
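Further: reported figure is the mean percent inhibition of CHEK1.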

SMILES	inhibition [%]
COc1cc2ncn(-c3cc(OCCc4ccccc4)c(C(N)=O)s3)c2cc1OC	1.61
NS(=O)(=O)c1ccc(N/N=C2\C(=O)Nc3ccc(C(=O)NCCCn4ccnc4)cc32)cc1	10.4
C/C(Nc1ccc(S(N)(=O)=O)cc1)=C1/C(=O)Nc2ccccc21	4.5
O=C1Nc2ccc(I)cc2C1=Cc1cc(Br)c(O)c(Br)c1	0.05
CN(c1ccc(NC(=O)Nc2c(Cl)cccc2Cl)cc1)c1ccnc(Nc2cccc(CS(C)(=O)=O)c2)n1	1.99
CN(C)CCOc1ccc(-c2cc(-c3ccc4c(c3)CCC4=NO)c(-c3ccncc3)o2)cc1	-2.19
Cc1ccc(C(=O)NC2CCC2)cc1-c1ccc(C(=O)NCC2CC2)cc1	2.53
COc1ccc(-c2ccc3c(NC(=O)C4CC4)n[nH]c3n2)cc1	2.25
COc1ccc2ncn(-c3cc(O[C@H](C)c4ccccc4Cl)c(C(N)=O)s3)c2c1	0.23
NS(=O)(=O)c1ccc(Nc2cc(-c3ccc(O)c(F)c3)n[nH]2)cc1	-5.01
COc1ccc(C2=C(N3CCc4ccccc43)C(=O)NC2=O)cc1	3.53
COc1cc2ncn(-c3cc(OCc4cccs4)c(C(N)=O)s3)c2cc1OC	1.35
O=C(Nc1n[nH]c2nc(-c3ccc(O)cc3)c(Br)cc12)C1CC1	8.74
COc1cc(Nc2ncc3c(C)nc(-c4cccc(Oc5ccccc5)c4)n3n2)cc(OC)c1OC	3.9
COc1cccc(/C=N/Nc2ncnc3c2cnn3-c2cccc(OC)c2)c1	-0.79
COc1cc(Nc2ncc(-c3ccccc3)o2)cc(OC)c1OC	1.58
COc1cc(N2CCN(C(C)C)CC2)ccc1Nc1nc(Nc2ccc(F)cc2C(=O)NC[C@@H](O)CO)c2cc[nH]c2n1	2.18

SMILES	inhibition [%]
CS(=O)(=O)CCNCc1cc(-c2cc3c(Nc4ccc(OCc5cccc(F)c5)c(Cl)c4)ncnc3s2)cs1	1.14
O=C(Nc1n[nH]c2cc(-c3ccccc3)ccc12)C1CC1	2.36
CNC(=O)c1cncc(/C=C/c2c(C)cccc2C)c1	-0.79
NC(=O)Cc1ccccc1Oc1nccc(-c2c(-c3ccc(F)cc3)ncn2C2CCNCC2)n1	0.75
COc1ccc2cc(-c3c(-c4ccncc4)nc(-c4ccc([S+](C)[O-])cc4C)n3C)ccc2c1 (centres undefined)	-4.29
COc1ccc2cc(-c3c(-c4ccncc4)nc(-c4ccc(S(C)(=O)=O)cc4C)n3C)ccc2c1	-2.73
COc1cc2ncn(-c3cc(OCc4ccccc4C(F)(F)F)c(C(C)=O)s3)c2cc1OC	2.09
NC(=O)c1cc(-c2ccncc2)cc(-c2ccccc2)c1N	-1.87
CN(C)c1ccc2c(c1)/C(=C/Nc1ccc(S(N)(=O)=O)cc1)C(=O)N2	8.69
CCC(=O)Nc1ccc(C)c(-c2ccc(C(=O)NCC3CC3)cc2)c1	0.06
Fc1ccc(-c2c(-c3ccncc3)nc3n2CCS3)cc1	0.42
CN1CCN(CCCNc2nc3ccc(Oc4ccc(NC(=O)Nc5cc(C(F)(F)F)ccc5F)cc4)cc3[nH]2)CC1	-0.5
c1ccc(-c2n[nH]cc2-c2ccnc(-c3ccc(OCCN4CCOCC4)cc3)c2)nc1	1.01
Fc1ccc(-c2nc3n(c2-c2ccncc2)CCS3)cc1	0.32
Fc1ccc(-c2ncn(CCCN3CCOCC3)c2-c2ccncc2)cc1	2.08
O=C(Nc1ccc(Oc2ccc3[nH]c(NC(=O)c4ccccc4)nc3c2)cc1)Nc1cc(C(F)(F)F)ccc1F	4.82
Cc1nnc(-c2ccc(C)c(-c3ccc(C(=O)NCc4ccc(Cl)cc4)cc3)c2)o1	1.36
